Tests used:
Histone H4 = Histone H4 (UniProt P62805); assay: cross-linking mass spectrometry
Histone H1.4 = Histone H1.4 (UniProt P10412); assay: cross-link between two proteins; cross-linking mass spectrometry
Protein RCC2 = Protein RCC2 (UniProt Q9P258); assay: as above
[1] = target: Beta-actin-like protein 2 (UniProt Q562R1); assay: as above
[2] = target: Elongation factor 1-alpha 1 (UniProt P68104); assay: as above
Histone H2B type 1-B = Histone H2B type 1-B (UniProt P33778); assay: as above
Histone H2B type 1-L = Histone H2B type 1-L (UniProt Q99880); assay: as above
[3] = target: Large ribosomal subunit protein eL8 (UniProt P62424); assay: as above
Nucleolin = Nucleolin (UniProt P19338); assay: as above
Nucleolin, sequence (P19338 whole entry): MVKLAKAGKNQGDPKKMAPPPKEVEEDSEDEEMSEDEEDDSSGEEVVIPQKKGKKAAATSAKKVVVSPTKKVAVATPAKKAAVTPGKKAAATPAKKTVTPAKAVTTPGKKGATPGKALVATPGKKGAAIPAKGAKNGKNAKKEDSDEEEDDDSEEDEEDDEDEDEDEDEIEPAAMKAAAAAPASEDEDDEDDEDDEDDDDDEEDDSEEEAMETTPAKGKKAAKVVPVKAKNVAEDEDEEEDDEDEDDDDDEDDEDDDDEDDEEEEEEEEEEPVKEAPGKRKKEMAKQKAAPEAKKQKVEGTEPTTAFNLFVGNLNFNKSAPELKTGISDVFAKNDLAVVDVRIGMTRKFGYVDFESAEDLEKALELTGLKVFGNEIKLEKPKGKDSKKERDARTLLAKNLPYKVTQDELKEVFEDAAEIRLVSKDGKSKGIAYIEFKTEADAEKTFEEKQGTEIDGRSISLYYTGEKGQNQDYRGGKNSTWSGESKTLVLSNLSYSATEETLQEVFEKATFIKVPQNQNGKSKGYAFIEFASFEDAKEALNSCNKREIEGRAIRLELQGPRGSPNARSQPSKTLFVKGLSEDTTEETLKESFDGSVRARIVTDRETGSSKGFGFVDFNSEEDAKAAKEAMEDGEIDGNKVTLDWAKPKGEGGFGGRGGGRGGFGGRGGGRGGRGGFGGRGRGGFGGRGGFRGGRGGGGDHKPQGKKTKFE

Tubulin beta-2B chain = Tubulin beta-2B chain (UniProt Q9BVA1); assay: as above
Tubulin beta-2B chain, sequence (Q9BVA1 whole entry): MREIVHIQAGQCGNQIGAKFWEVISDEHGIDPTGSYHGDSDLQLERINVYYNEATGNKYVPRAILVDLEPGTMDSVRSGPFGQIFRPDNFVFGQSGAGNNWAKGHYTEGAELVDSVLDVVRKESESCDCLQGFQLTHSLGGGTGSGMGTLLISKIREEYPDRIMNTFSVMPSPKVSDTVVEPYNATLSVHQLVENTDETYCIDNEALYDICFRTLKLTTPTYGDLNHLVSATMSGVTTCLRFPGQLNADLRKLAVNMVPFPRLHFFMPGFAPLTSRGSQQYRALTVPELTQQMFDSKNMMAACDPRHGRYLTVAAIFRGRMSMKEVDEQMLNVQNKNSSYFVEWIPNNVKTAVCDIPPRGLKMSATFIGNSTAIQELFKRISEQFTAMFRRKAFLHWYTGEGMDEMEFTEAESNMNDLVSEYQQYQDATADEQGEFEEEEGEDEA

Tubulin beta-3 chain = Tubulin beta-3 chain (UniProt Q13509); assay: as above
Tubulin beta-3 chain, sequence (Q13509 whole entry): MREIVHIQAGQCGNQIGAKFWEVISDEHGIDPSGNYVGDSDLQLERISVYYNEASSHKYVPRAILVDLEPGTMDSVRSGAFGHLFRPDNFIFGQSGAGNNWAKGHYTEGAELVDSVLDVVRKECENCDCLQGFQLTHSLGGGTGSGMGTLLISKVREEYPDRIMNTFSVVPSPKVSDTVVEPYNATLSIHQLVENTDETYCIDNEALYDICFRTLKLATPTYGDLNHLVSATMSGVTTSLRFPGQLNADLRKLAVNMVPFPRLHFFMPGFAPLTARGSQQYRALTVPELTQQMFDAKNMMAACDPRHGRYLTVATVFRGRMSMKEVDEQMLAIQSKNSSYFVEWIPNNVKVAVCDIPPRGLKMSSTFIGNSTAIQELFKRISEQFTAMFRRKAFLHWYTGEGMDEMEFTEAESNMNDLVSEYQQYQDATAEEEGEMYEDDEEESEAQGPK

Tubulin beta-4B chain = Tubulin beta-4B chain (UniProt P68371); assay: as above
Tubulin beta-4B chain, sequence (P68371 whole entry): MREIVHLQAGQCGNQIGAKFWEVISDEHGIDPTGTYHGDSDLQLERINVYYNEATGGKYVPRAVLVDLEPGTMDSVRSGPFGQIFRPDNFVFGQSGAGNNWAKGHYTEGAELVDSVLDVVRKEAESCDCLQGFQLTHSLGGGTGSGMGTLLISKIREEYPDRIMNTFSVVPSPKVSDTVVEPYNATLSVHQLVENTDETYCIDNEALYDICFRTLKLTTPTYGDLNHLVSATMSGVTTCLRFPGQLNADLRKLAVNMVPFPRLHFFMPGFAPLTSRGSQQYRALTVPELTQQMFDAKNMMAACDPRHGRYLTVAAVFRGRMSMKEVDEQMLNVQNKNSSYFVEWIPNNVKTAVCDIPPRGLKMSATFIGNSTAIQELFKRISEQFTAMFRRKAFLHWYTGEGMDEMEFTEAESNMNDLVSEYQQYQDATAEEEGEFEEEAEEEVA

Elongation factor 1-alpha 1, sequence (P68104 whole entry): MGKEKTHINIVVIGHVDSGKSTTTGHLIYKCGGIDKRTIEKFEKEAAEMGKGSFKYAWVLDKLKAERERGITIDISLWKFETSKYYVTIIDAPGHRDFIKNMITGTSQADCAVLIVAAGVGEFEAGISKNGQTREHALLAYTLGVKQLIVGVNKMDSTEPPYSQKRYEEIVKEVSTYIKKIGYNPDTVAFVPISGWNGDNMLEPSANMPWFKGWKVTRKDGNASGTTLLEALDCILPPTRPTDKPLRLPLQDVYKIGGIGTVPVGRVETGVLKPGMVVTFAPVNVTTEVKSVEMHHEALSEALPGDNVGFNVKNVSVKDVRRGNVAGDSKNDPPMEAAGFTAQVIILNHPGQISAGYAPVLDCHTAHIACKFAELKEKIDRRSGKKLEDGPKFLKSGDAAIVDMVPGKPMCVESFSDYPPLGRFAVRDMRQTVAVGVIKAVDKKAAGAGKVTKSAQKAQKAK
Glyceraldehyde-3-phosphate dehydrogenase, P04406, sequence (P04406 whole entry): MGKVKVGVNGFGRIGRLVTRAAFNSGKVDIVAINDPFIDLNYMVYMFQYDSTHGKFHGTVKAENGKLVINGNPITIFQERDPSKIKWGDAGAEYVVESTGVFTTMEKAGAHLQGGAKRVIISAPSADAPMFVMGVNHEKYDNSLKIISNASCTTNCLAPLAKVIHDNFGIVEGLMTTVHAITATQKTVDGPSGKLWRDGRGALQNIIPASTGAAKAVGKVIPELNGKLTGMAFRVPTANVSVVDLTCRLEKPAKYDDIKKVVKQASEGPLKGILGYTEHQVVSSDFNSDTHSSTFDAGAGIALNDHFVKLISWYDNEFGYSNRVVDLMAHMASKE
ATP-dependent RNA helicase A, Q08211, sequence (Q08211 whole entry): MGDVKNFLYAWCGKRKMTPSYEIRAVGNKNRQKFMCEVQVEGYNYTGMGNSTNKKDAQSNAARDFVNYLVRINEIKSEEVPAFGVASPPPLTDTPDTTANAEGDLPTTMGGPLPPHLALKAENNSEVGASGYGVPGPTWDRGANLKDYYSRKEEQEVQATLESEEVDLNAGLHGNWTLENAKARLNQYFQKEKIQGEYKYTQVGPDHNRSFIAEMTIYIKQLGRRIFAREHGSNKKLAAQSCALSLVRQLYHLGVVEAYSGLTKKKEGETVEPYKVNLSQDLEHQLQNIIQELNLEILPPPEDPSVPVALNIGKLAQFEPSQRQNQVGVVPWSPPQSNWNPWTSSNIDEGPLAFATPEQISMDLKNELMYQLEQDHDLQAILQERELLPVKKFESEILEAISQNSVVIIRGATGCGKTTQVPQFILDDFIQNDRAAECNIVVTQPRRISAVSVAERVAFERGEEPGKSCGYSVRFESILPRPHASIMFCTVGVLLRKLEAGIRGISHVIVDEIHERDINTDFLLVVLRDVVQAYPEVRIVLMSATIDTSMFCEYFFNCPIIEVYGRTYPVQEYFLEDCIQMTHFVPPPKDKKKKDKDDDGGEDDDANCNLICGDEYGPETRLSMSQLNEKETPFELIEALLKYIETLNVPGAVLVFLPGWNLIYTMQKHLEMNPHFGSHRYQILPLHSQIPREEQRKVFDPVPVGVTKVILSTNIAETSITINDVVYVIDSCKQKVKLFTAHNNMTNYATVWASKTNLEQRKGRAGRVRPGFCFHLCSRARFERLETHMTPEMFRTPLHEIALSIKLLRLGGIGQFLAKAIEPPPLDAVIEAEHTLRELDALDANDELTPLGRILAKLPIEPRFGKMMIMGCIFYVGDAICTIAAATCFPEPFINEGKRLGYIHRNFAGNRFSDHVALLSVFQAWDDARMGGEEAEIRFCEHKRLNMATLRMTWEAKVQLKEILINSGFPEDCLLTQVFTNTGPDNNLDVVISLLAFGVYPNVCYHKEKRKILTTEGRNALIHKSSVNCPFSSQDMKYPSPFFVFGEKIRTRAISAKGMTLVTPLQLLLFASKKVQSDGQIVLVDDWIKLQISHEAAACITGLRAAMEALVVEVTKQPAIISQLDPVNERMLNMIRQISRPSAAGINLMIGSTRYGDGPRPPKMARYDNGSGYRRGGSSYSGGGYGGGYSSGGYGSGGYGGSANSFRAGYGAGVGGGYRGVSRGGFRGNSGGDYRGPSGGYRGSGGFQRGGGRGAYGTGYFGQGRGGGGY
Protein RCC2, sequence (Q9P258 whole entry): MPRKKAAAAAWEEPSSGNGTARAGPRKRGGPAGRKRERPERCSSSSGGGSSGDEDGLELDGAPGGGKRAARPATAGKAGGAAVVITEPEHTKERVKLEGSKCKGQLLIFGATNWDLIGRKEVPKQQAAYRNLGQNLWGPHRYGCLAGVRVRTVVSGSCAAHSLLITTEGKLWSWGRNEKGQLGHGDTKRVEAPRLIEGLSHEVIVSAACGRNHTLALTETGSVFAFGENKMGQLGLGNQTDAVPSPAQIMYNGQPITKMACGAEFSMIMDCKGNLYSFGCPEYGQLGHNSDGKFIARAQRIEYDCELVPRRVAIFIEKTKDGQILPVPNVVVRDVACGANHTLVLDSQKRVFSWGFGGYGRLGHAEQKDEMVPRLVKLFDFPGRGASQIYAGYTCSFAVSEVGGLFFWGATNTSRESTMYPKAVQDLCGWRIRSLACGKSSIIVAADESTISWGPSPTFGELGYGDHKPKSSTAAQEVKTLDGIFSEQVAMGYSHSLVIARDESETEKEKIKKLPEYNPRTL
Beta-actin-like protein 2, sequence (Q562R1 whole entry): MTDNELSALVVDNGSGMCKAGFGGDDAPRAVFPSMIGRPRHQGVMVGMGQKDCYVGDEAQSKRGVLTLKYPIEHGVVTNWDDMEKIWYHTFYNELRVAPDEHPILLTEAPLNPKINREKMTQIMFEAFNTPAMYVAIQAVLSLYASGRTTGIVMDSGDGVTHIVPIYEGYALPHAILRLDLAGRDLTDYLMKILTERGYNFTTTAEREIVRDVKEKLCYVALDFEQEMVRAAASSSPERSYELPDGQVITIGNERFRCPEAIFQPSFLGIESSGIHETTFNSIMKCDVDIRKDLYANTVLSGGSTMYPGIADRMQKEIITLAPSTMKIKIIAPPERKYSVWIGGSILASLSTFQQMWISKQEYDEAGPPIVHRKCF

Substance: High mobility group protein B1, P09429
- listed as a hit (Histone H4): yes
- listed as a hit (Histone H1.4): yes
- listed as a hit (Protein RCC2): yes

Substance: Destrin, P60981
- listed as a hit [1]: yes

Substance: Fructose-bisphosphate aldolase A, P04075
- listed as a hit [2]: yes
- listed as a hit (Histone H2B type 1-B): yes

Substance: Heterogeneous nuclear ribonucleoprotein D-like, O14979
- listed as a hit (Histone H2B type 1-L): yes

Substance: ATP-dependent RNA helicase A, Q08211
- listed as a hit (Histone H2B type 1-L): yes

Substance: Histone H1.3, P16402
- listed as a hit [3]: yes

Substance: Macrophage migration inhibitory factor, P14174
- listed as a hit (Nucleolin): yes

Substance: Tubulin beta-4B chain, P68371
- listed as a hit (Tubulin beta-2B chain): yes
- listed as a hit (Tubulin beta-3 chain): yes

Substance: Glyceraldehyde-3-phosphate dehydrogenase, P04406
- listed as a hit (Tubulin beta-4B chain): yes

Substance: Tubulin beta chain, P07437
- listed as a hit (Tubulin beta-4B chain): yes
